About 83,000 compounds went through this panel and 20% of them were active in at least one assay; those are over-represented in the sample as a whole.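 For each line, cells grew in 96-well plates with the test compound present at a single concentration for 48 hours.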 A number with no mark means an inactive call. The source made the active and inactive calls. Rule for the calls: active = growth percent below 10; inactive = the rest.
Assays:
Assay in all cases: NCI-60 one-dose screen, 48 h (100 = growth as untreated, 0 = no growth, -100 = all killed)
NCI-H23 lung = settings: 10 µM unless noted
NCI-H226 lung = settings: 10 µM unless noted
NCI-H322M lung = settings: 10 µM unless noted
HOP-62 NSCLC = settings: 10 µM unless noted
NCI-H460 lung = settings: 10 µM unless noted
HOP-92 NSCLC = settings: 10 µM unless noted
NCI-H522 lung = settings: 10 µM unless noted
786-0 renal = settings: 10 µM unless noted
COLO 205 colon = settings: 10 µM unless noted
DU-145 prostate = settings: 10 µM unless noted
K-562 leukemia = settings: 10 µM unless noted
MALME-3M melanoma = settings: 10 µM unless noted
MDA-MB-231 breast = settings: 10 µM unless noted
RXF 393 renal = settings: 10 µM unless noted
SF-268 CNS = settings: 10 µM unless noted
SF-295 CNS = settings: 10 µM unless noted
SF-539 CNS = settings: 10 µM unless noted
M14 melanoma = settings: 10 µM unless noted
UACC-257 melanoma = settings: 10 µM

N#Cc1c(NC(=O)c2ccc([N+](=O)[O-])o2)[n+]([O-])c2cc(F)c(F)cc2[n+]1[O-]
growth (NCI-H23 lung): 99%
growth (NCI-H226 lung): 108%
growth (NCI-H322M lung): 119%
growth (HOP-62 NSCLC): 123%
growth (NCI-H460 lung): 110%
growth (HOP-92 NSCLC): 96.6%
growth (NCI-H522 lung): 101%
growth (786-0 renal): 110%
growth (COLO 205 colon): 132%
growth (DU-145 prostate): 126%
growth (K-562 leukemia): 92.2%
growth (MALME-3M melanoma): 125%
growth (MDA-MB-231 breast): 114%
growth (RXF 393 renal): 1.39% (active)
growth (SF-268 CNS): 120%
growth (SF-295 CNS): 97%
growth (SF-539 CNS): 137%
growth (M14 melanoma): 112%

COc1cc(OC)c(C(=O)/C=C/c2cccc(C#N)c2)c(OC)c1
growth (NCI-H23 lung): -7.14% (active)
growth (NCI-H226 lung): 3.93% (active)
growth (NCI-H322M lung): -1.49% (active)
growth (HOP-62 NSCLC): -9.93% (active)
growth (NCI-H460 lung): 0.36% (active)
growth (HOP-92 NSCLC): -5.88% (active)
growth (NCI-H522 lung): -25.9% (active)
growth (786-0 renal): 9.74% (active)
growth (COLO 205 colon): -6.79% (active)
growth (DU-145 prostate): 15.3%
growth (K-562 leukemia): 13.7%
growth (MALME-3M melanoma): 35.4%
growth (MDA-MB-231 breast): 17.1%
growth (RXF 393 renal): -3.8% (active)
growth (SF-268 CNS): 13.5%
growth (SF-295 CNS): 1.75% (active)
growth (SF-539 CNS): -7.41% (active)
growth (UACC-257 melanoma): 32.2%
growth (M14 melanoma): 6.71% (active)

COC1=CC(c2ccc[nH]2)=N/C1=C\c1[nH]c(C)c(CCCn2cc(CCCCCCCCC[C@@H]3Cc4cc(O)ccc4C4CC[C@]5(C)[C@@H](O)CC[C@H]5C43)nn2)c1C (some centres not stated)
growth (NCI-H23 lung): 49.9%
growth (NCI-H226 lung): 68.2%
growth (NCI-H322M lung): 44.6%
growth (HOP-62 NSCLC): 60.3%
growth (NCI-H460 lung): 37.3%
growth (HOP-92 NSCLC): 25.8%
growth (NCI-H522 lung): 24.5%
growth (786-0 renal): 63.9%
growth (COLO 205 colon): 35.8%
growth (DU-145 prostate): 33.3%
growth (K-562 leukemia): 28%
growth (MALME-3M melanoma): 137%
growth (MDA-MB-231 breast): -12.8% (active)
growth (RXF 393 renal): 28.1%
growth (SF-268 CNS): 58.2%
growth (SF-295 CNS): 65.2%
growth (SF-539 CNS): 59.1%
growth (UACC-257 melanoma): 98.5%
growth (M14 melanoma): 74%

Cc1cc2c(c(=O)o1)C(c1ccc(OC(=O)N3CCOCC3)cc1)C(C#N)=C(N)O2 (configuration not stated)
growth (NCI-H23 lung): 97.4%
growth (NCI-H226 lung): 104%
growth (NCI-H322M lung): 93.1%
growth (HOP-62 NSCLC): 89.6%
growth (NCI-H460 lung): 107%
growth (HOP-92 NSCLC): 113%
growth (NCI-H522 lung): 98.9%
growth (786-0 renal): 99.2%
growth (COLO 205 colon): 118%
growth (DU-145 prostate): 112%
growth (K-562 leukemia): 98.6%
growth (MALME-3M melanoma): 126%
growth (MDA-MB-231 breast): 116%
growth (RXF 393 renal): 114%
growth (SF-268 CNS): 114%
growth (SF-295 CNS): 100%
growth (SF-539 CNS): 96.5%
growth (UACC-257 melanoma): 98.2%
growth (M14 melanoma): 110%

COc1cccc(-n2cc(-c3nc(Cl)c4ccccc4n3)nn2)c1
growth (NCI-H23 lung): 100%
growth (NCI-H226 lung): 111%
growth (NCI-H322M lung): 102%
growth (HOP-62 NSCLC): 125%
growth (NCI-H460 lung): 107%
growth (HOP-92 NSCLC): 101%
growth (NCI-H522 lung): 83.2%
growth (786-0 renal): 97.8%
growth (COLO 205 colon): 98.8%
growth (DU-145 prostate): 107%
growth (K-562 leukemia): 97.9%
growth (MALME-3M melanoma): 104%
growth (MDA-MB-231 breast): 107%
growth (SF-268 CNS): 105%
growth (SF-295 CNS): 93.2%
growth (SF-539 CNS): 108%
growth (UACC-257 melanoma): 110%
growth (M14 melanoma): 106%

COc1ccc(C2=NN(c3ccc(S(N)(=O)=O)cc3)C(c3cn(-c4ccccc4)nc3-c3ccc(Cl)cc3)C2)cc1 (configuration not stated)
growth (NCI-H23 lung): 93.9%
growth (NCI-H226 lung): 101%
growth (NCI-H322M lung): 94.4%
growth (HOP-62 NSCLC): 95.3%
growth (NCI-H460 lung): 89%
growth (HOP-92 NSCLC): 110%
growth (NCI-H522 lung): 71.1%
growth (786-0 renal): 105%
growth (COLO 205 colon): 93.7%
growth (DU-145 prostate): 95.2%
growth (K-562 leukemia): 66.9%
growth (MDA-MB-231 breast): 93.5%
growth (RXF 393 renal): 97.3%
growth (SF-268 CNS): 85.6%
growth (SF-295 CNS): 93.1%
growth (SF-539 CNS): 102%
growth (UACC-257 melanoma): 95.4%
growth (M14 melanoma): 83.9%

COc1cc(C2C=C(C)N=C3SC(C)=NN32)cc(OC)c1OC (configuration not stated)
growth (NCI-H23 lung): 94.8%
growth (NCI-H226 lung): 107%
growth (NCI-H322M lung): 116%
growth (HOP-62 NSCLC): 95.9%
growth (NCI-H460 lung): 114%
growth (HOP-92 NSCLC): 90.9%
growth (NCI-H522 lung): 89.8%
growth (786-0 renal): 105%
growth (COLO 205 colon): 96.3%
growth (DU-145 prostate): 108%
growth (K-562 leukemia): 107%
growth (MDA-MB-231 breast): 111%
growth (RXF 393 renal): 114%
growth (SF-268 CNS): 105%
growth (SF-295 CNS): 111%
growth (SF-539 CNS): 114%
growth (UACC-257 melanoma): 106%
growth (M14 melanoma): 102%

Nc1ccccc1C#C/C=C\C#Cc1cccc(O)c1
growth (NCI-H23 lung): 97.3%
growth (NCI-H226 lung): 95.4%
growth (NCI-H322M lung): 93.6%
growth (HOP-62 NSCLC): 40.2%
growth (NCI-H460 lung): 34.7%
growth (HOP-92 NSCLC): -30.1% (active)
growth (NCI-H522 lung): 52.9%
growth (786-0 renal): 61.5%
growth (COLO 205 colon): 81.2%
growth (DU-145 prostate): 73.1%
growth (K-562 leukemia): 30.9%
growth (MALME-3M melanoma): 51.6%
growth (MDA-MB-231 breast): 39.7%
growth (RXF 393 renal): 59%
growth (SF-268 CNS): 65.3%
growth (SF-295 CNS): 40.2%
growth (SF-539 CNS): 42.9%
growth (M14 melanoma): 31.5%
